Experiment [1] in a line: anti-His antibody binders, primary screen, artefact control for SMM control protein annotation, biochemical, small-molecule microarray, 635 nm fluorescence (AID 1128).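 Note: score merges feature fluorescence with signal-to-noise for each printed compound spot.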 As to conditions: anti-His Alexa647 antibody binding, higher = more signal.
Experiment [2] has as its system Human papillomavirus type 1a E7 protein (residues 1-88). Description: HPV1a E7 small-molecule binders, primary screen, biochemical, small-molecule microarray, residues 1-88, 635 nm (AID 1129). The following applies: small-molecule microarray binding, fluorescence 635 nm; higher = more signal.
Experiment [3] deals with Focal adhesion kinase 1 (Homo sapiens) (UniProt Q05397). Description: small-molecule microarray binders of FAK, primary screen, biochemical, 635/667 nm fluorescence, BSA, DTT (AID 1130).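 Note: composite of spot emission at 667 nm and signal to noise over triplicate slides.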 As to conditions: PTK2 binding, 635 nm fluorescence, higher = more signal.
Focal adhesion kinase 1 (Homo sapiens), sequence (Q05397 whole entry, looked up): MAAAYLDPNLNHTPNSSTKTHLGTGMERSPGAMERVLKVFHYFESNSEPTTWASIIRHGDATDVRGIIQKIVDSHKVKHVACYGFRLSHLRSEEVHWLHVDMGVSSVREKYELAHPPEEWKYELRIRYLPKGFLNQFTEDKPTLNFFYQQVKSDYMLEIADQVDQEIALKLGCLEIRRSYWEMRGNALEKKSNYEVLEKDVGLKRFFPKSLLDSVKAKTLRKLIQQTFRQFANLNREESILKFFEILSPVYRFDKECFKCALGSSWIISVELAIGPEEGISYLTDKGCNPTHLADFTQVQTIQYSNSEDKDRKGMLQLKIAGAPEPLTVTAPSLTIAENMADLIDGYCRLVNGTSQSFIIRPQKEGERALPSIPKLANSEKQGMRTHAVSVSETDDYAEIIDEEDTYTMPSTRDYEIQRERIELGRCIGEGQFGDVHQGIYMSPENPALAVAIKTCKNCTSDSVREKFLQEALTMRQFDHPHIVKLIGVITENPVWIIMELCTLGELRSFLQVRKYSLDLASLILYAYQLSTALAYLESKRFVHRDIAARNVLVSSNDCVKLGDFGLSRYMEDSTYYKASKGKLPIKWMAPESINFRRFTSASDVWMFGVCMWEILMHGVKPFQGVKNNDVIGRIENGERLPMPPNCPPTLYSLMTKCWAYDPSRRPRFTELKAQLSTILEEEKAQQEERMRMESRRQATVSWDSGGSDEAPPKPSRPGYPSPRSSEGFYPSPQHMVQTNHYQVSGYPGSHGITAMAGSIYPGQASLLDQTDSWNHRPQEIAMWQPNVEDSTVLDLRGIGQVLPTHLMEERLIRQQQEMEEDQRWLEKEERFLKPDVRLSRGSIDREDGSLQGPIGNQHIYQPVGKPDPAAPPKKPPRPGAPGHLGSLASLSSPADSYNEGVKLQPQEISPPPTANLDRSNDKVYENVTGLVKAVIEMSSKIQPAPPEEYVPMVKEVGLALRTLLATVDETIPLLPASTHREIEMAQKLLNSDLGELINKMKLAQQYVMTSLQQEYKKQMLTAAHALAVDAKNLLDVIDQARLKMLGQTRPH
Experiment [4] has as its system Fibrinogen (Alexa647-labelled). Description: fibrinogen binders on compound microarrays, profiling panel, artefact control for SMM control-protein annotation, biochemical, small-molecule microarray, 635/667 nm fluorescence (AID 1131).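 Note: z-score merges 667 nm fluorescence with per-spot signal-to-noise over triplicate slides.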 The following applies: fibrinogen-A647 binding fluorescence, higher = more signal.
The target in experiment [5] is Follistatin (Homo sapiens) (UniProt P19883). Description: follistatin binders on small-molecule microarrays, primary screen, biochemical, small-molecule microarray, 635/667 nm fluorescence (AID 1132). As to conditions: FST binding, 635 nm fluorescence, higher = more signal.
Follistatin (Homo sapiens), sequence (P19883 whole entry, looked up): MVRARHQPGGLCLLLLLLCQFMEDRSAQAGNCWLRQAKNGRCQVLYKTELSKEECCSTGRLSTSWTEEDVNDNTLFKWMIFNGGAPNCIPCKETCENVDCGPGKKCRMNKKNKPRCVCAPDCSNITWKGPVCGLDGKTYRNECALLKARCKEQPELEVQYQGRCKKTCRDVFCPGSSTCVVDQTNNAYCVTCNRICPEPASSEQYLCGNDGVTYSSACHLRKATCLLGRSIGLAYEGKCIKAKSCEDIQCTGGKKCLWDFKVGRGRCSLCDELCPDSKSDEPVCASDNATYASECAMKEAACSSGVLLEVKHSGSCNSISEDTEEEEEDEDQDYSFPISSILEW
Experiment [6] concerns the target Fibroblast growth factor 2 (Homo sapiens) (UniProt P09038). Kind of experiment: FGF2 binders on small-molecule microarrays, primary screen, biochemical, small-molecule microarray, 635/667 nm fluorescence (AID 1133). The following applies: small-molecule microarray binding, FGF2, fluorescence 635/667; higher = more signal.
Experiment [7] in a line: mitochondrial membrane potential change in A549 cells, profiling panel, cell-based, JC-1 fluorescence, basal, 24 h, 100 nL (AID 1138).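 Note: A549 lung adenocarcinoma cells under basal conditions with no added stimulus; test concentration not given here.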 The following applies: higher = more signal.
The subject of the next experiment is Lefty1. Kind of experiment: Lefty1 binders on small-molecule microarrays, primary screen, biochemical, small-molecule microarray, 635/667 nm fluorescence (AID 1139). The following applies: small-molecule microarray binding, fluorescence 635/667; higher = more signal.
Experiment [8] deals with wheat germ agglutinin (Triticum aestivum), Alexa647-labelled. Kind of experiment: wheat germ agglutinin binders on compound microarrays, profiling panel, artefact control for SMM control-protein annotation, biochemical, small-molecule microarray, 635/667 nm fluorescence (AID 1140).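 Note: score merges 667 nm feature emission with signal to noise over triplicate slides.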 The following applies: WGA-A647 binding, 635 nm fluorescence, higher = more signal.
Experiment [9] deals with Luciferin 4-monooxygenase (Photinus pyralis) (UniProt P08659). Kind of experiment: firefly luciferase enzyme inhibitors, primary screen, biochemical, luminescence, purified enzyme, 2006 set (AID 1141).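 Note: cell-free assay with purified firefly luciferase at 100 ng per well in PBS; test concentration not given here.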 The following applies: SteadyGlo luminescence, 30 min, higher = more signal, called active from +8 up or from −8 down.
Luciferin 4-monooxygenase (Photinus pyralis), sequence (P08659 whole entry, looked up): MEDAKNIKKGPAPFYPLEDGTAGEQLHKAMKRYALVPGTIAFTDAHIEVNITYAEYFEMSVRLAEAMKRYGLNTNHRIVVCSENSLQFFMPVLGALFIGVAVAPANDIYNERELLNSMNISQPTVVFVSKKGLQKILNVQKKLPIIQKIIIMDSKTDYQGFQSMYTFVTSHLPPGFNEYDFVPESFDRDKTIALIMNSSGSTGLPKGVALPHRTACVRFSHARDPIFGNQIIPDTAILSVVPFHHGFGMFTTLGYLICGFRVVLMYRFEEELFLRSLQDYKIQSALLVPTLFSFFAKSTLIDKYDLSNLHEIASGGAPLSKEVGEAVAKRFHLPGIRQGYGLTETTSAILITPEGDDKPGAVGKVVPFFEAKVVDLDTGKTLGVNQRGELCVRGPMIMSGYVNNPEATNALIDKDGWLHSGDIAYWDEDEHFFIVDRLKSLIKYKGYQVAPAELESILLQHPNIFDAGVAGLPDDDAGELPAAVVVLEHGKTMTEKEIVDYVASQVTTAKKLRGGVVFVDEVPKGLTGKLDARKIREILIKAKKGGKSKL
For experiment [10], the system named is Wnt5a (protein binding on small-molecule microarray). Kind of experiment: Wnt5a binders on small-molecule microarray, primary screen, biophysical, 635/667 nm fluorescence (AID 1142).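 Note: fluorescence read at 667 nm with signal to noise per printed feature.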 The following applies: 635 nm fluorescence, higher = more signal.
A short description of experiment [11]: cell viability in Huh7 cells, primary screen, cytotoxicity control for HCV replication inhibitor project, CellTiter-Glo luminescence, basal, 48 h (AID 1143).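 Note: Huh7 hepatoma cells carrying a hepatitis C replication reporter with no stimulus; test concentration not given here.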 As to conditions: Huh7 HCV replicon, higher = more signal, called active from +8 up or from −8 down.
A short description of experiment [12]: P. aeruginosa biofilm formation inhibitors, primary screen, PAO1 strain, BacTiter-Glo luminescence, LB-PBS (AID 1144). As to conditions: 12 h, higher = more signal.
Experiment [13] can be described thus: CREB reporter modulators without forskolin, primary screen, cell-based, PC12, CRE-LacZ reporter, unstimulated (AID 1145). As to conditions: no forskolin, luminescence, 4.5 h, higher = more signal, called active from +8 up or from −8 down.
Experiment [14] in a line: CREB reporter modulators under forskolin, primary screen, cell-based, PC12, CRE-LacZ reporter, forskolin-stimulated (AID 1146).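 Note: PC12 cells with 6xCRE LacZ reporter stimulated by forskolin 10 µM; beta-galactosidase reporter signal reflecting CREB driven transcription.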 The following applies: luminescence, 4.5 h, higher = more signal, called active from +8 up or from −8 down.
The target of experiment [15] is Streptavidin (Streptomyces avidinii) (UniProt P22629). Kind of experiment: streptavidin binders on small-molecule microarray, primary screen, artefact control for SMM compound annotation, biophysical, 635/667 nm fluorescence (AID 1147).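 Note: signal reflects streptavidin binding to arrayed compounds as a control protein.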 The following applies: streptavidin binding, higher = more signal.
Streptavidin (Streptomyces avidinii), sequence (P22629 whole entry, looked up): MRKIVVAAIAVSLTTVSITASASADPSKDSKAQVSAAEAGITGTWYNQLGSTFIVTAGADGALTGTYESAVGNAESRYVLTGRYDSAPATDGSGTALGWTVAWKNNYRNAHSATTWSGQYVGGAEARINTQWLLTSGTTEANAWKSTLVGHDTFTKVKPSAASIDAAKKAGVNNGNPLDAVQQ
A short description of experiment [16]: small-molecule binders of probe aInhba, primary screen, biochemical, small-molecule microarray, 635/667 nm fluorescence (AID 1148).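 Note: score merges 667nm spot fluorescence with signal-to-noise for antibody binding to printed compounds.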 The following applies: higher = more signal.
Experiment [17] addresses Torsin-1A (Homo sapiens) (UniProt O14656). Description: torsin A binders from cell lysate, primary screen, small-molecule microarray, wild-type, 635/667 nm (AID 1149). The following applies: COS7 hTOR1A-WT lysate, 635 nm fluorescence, higher = more signal.
Experiment [18] shares this target. Description: small-molecule binders of mutant TOR1A in lysate, primary screen, cell lysate, small-molecule microarray, COS7 lysate, 635/667 nm fluorescence (AID 1150).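 Note: score pools 667 nm emission and signal to noise measuring lysate protein binding.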 The following applies: COS7 hTOR1A mutant lysate, 635 nm fluorescence, higher = more signal.
Experiment [19] relates to Sonic hedgehog protein (Shh). Description: small-molecule binders of Shh protein, primary screen, biochemical, small-molecule microarray, 635/667 nm fluorescence (AID 1151).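 Note: Shh protein binding to compounds spotted on small-molecule microarray slides; score combines spot fluorescence intensity with signal-to-noise across triplicate slides.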 The following applies: small-molecule microarray binding, 635 nm fluorescence; higher = more signal.

Several values for one entry are separate records, joined by “and”; a condition that tells them apart may be missing. Identical values can stand only once. Activity calls are given as the source filed them. Unless noted, the rule behind the calls is not given here.

Torsin-1A (Homo sapiens), sequence (O14656 whole entry, looked up): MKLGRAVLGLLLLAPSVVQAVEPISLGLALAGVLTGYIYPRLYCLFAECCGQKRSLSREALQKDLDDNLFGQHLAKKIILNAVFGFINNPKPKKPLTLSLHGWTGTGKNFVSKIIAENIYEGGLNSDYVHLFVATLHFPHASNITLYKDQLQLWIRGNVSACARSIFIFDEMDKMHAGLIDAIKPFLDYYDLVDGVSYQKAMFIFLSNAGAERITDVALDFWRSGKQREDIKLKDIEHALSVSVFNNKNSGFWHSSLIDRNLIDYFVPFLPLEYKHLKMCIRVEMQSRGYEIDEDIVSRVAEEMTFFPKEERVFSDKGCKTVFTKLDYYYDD
Fibroblast growth factor 2 (Homo sapiens), sequence (P09038 whole entry, looked up): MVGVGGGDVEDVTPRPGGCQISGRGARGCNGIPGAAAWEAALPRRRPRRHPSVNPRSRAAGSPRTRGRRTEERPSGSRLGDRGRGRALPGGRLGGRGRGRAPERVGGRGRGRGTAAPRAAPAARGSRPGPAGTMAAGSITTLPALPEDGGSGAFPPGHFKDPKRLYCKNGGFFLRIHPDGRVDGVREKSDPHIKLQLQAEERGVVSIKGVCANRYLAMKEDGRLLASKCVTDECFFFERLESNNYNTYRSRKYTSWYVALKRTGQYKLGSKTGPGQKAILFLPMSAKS

Take `C[C@@H]1CC[C@H]2C(=O)O[C@H](CN=[N+]=[N-])CN2[C@H]1c1ccc(Br)cc1`: the composite z-score was 0.755 and 0.806 in [1]; -0.841 and -0.245 in experiment [2]; 0.073 and 0.0778 in experiment [3]; 0.142 and 0.149 in experiment [4]; 0.506 and -0.488 in experiment [5]; 0.0443 and -0.132 in experiment [6]. The composite z-score with Lefty1 was 0.212 and 0.0831; in [8], -0.276 and -0.0024; in experiment [10], -0.0328 and -0.216; in experiment [15], -0.167 and 0.0058; in experiment [16] it was 0.0232 and -0.154; with Torsin-1A (Homo sapiens) [17], 0.225 and 0.372. Besides, the composite z-score was 0.455 and 0.101 with Torsin-1A (Homo sapiens) [18]; 0.286 and -0.196 in [19]. In addition, the z-score was 0.703 and 0.206 in experiment [7]; 0.788 (inactive) and -1.42 (inactive) in [9]; -2.85 (inactive) and -0.512 (inactive) in experiment [11]; -0.203 (inactive) and -0.277 (inactive) in [12]; -0.162 (inactive) and 3.89 (inactive) in [13]; -0.177 (inactive) and -0.414 (inactive) in experiment [14].
Regarding `CCCC[C@@H]1CN2[C@@H](CC[C@@H](C)[C@@H]2c2ccc(Br)cc2)C(=O)O1`, the composite z-score in experiment [1] was 2.07 and 0.917; in [2], 1.16 and 0.572; in experiment [3], 0.367 and -0.0877; in experiment [4], 0.822 and 0.727; in experiment [5], 0.493 and 0.606; in experiment [6] it was 0.295 and 0.952. Also, the composite z-score in the experiment on Lefty1 is 0.647 and 0.882; in [8], 0.303 and 0.182; in experiment [10] it was -0.0248 and 0.0673; in experiment [15], 0.119 and 0.117; in experiment [16] it was -0.101 and 0.0074; with Torsin-1A (Homo sapiens) [17], 0.434 and -0.0758. In addition, the composite z-score is 0.458 and 0.139 with Torsin-1A (Homo sapiens) [18]; 0.611 and 0.993 in [19]. The z-score in experiment [7] is -0.555 and 1.63; in [9] it was 0.355 (inactive) and -0.572 (inactive); in [11], -0.216 (inactive) and -0.116 (inactive); in experiment [12], 0.283 (inactive) and 1.16 (inactive); in [13] it was -0.704 (inactive) and 1.1 (inactive); in [14], 0.693 (inactive) and 0.189 (inactive).
Turning to `CCOC(=O)c1ccc(NC(=O)O[C@H]2[C@H](OC(=O)Nc3ccccc3)[C@@H](OC(=O)Nc3ccccc3)[C@@H](OC)O[C@@H]2CO)cc1`, the composite z-score is 2.39 and 2.88 in [1]; 1.26 and 1.28 in [2]; 1.78 and 0.545 in experiment [3]; 1 in experiment [4]; 1.2 and 1.4 in [5]; 0.601 and 1.59 in experiment [6]. Also, the composite z-score with Lefty1 is 0.88 and 1.51; in experiment [8], 1.32 and 1.12; in experiment [10], 0.493 and 0.437; in experiment [15], 1.64 and 0.53; in experiment [16] it was 0.333 and 0.0982; in the experiment with Torsin-1A (Homo sapiens) [17] it was 1.19 and 0.89. In addition, the composite z-score with Torsin-1A (Homo sapiens) [18] was 0.556 and 0.56; in experiment [19], 0.955 and 1.97. Moreover, the z-score is -1.02 and -1.32 in [7]; -0.427 (inactive) and -0.249 (inactive) in [9]; -4.44 (inactive) and -4.14 (inactive) in [11]; 0.0469 (inactive) and -1.32 (inactive) in [12]; 1.55 (inactive) and -0.552 (inactive) in [13]; -1.38 (inactive) and -1.61 (inactive) in experiment [14].
Regarding `C#CCCCON=C1C[C@@H](O)[C@@H](O)[C@@H]2[C@@H]3C(=O)N(C4CCCCC4)C(=O)[C@@H]3CC[C@H]12`, the composite z-score was 1.31 in [1]; 1.1 in experiment [2]; 0.498 in experiment [3]; 0.962 in experiment [4]; -0.0195 in experiment [5]; 0.0951 in experiment [6]. Also, the composite z-score in the experiment on Lefty1 was 0.112; in [8], 0.698; in experiment [10], -0.176; in experiment [15] it was 1.03; in [16], -0.101; with Torsin-1A (Homo sapiens) [17] it was 1.06. Moreover, the composite z-score with Torsin-1A (Homo sapiens) [18] is 0.0924; in [19], -0.105. Further, the z-score in experiment [7] is 0.83; in [9] it was -1.01 (inactive); in [11] it was -0.379 (inactive); in experiment [12], 0.353 (inactive); in experiment [13] it was -0.474 (inactive); in experiment [14], -0.236 (inactive).

The record behind these values is PubChem BioAssay.
